BRCA1 expr act = qHTS Assay to Identify Small Molecule Activators of BRCA1 Expression; 380,000 tested, 1.1% active; MCF7-BRCA1-FFLuc reporter, luminescence, 48 h; response scale: scaled: vehicle 0%, 10 µM genistein 100%; Potency, µM (series often up to 46.1 µM), inactives show top-dose activation, actives largely listed as activators; also: potency is read from the fitted curve at half-maximal effect; nearly all actives have a fitted effect of over 80% in size
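Reporter cells (MCF7, BRCA1 promoter-firefly luciferase) received library compounds across a concentration series for 48 h. End-point luminescence was measured and concentration-effect curves derived after normalization.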
TCR activator = Activators of T cell receptors: qHTS campaign; AID 504894, 2011; Potency, µM (highest dose often 9.22 µM), inactives show at the top dose activation of IL-2 secretion, hits mostly activators; 330,000 tested, under 10 active; primary human leukocytes, anti-CD3, IL-2 HTRF, 48 h; also: % of control where 0% means no effect
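1) Mix primary human leukocytes, a-CD3 beads and compound. 2) Incubate 48 hr. 3) Add HTRF IL-2 reagents (a-IL-2-K, a-IL-2-d2).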
N370S GC mod = qHTS Assay for Inhibitors and Activators of N370S glucocerebrosidase as a Potential Chaperone Treatment of Gaucher Disease. Lysosomal acid glucosylceramidase (Homo sapiens), P04062. N370S GC spleen homogenate, 4MU-glucoside fluorescence. Potency, µM (series often up to 59.4 µM), for inactives: top-dose activity change, negative = inhibition, most hits filed as inhibitors. 330,000 tested, 0.092% active;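 also: potency is read from the fitted curve at half-maximal effect; 0% = full enzyme activity and -100% = no enzyme basal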
TSHR antag = Antagonists of the Thyroid Stimulating Hormone Receptor: HTS campaign; Thyrotropin receptor (Homo sapiens), P16473; TSHR-expressing cells, TSH-stimulated cAMP HTRF, 2 h; active compounds read low; activity change, negative = inhibition, % at 11.5 µM; 330,000 tested, 0.2% active; AID 504810, 2011;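 active = activity change below a set negative limit, meaning inhibition stronger than a set level, cut at about -70% in these data; inconclusive = activity change between two set negative limits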; also: % is scaled to controls: 0 for no effect and ±100 for the full control effect
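TSHR-expressing cells were treated with compounds, then stimulated with TSH at EC80 (4nM final) for 2 hours at 37 deg C. Cellular cAMP was measured by HTRF competition between lysate cAMP and cAMP-d2 for a cryptate-labelled anti-cAMP antibody.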
GLS inh = qHTS for Inhibitors of Glutaminase (GLS); Glutaminase kidney isoform, mitochondrial (Homo sapiens), O94925; GLS enzymatic activity, qHTS titration; Potency, µM (titrated, usually from 45.5 µM), for the others: at the top dose activity change, negative = inhibition, actives largely listed as inhibitors; 410,000 tested, 0.21% active; AID 624170, 2012; also: potency is read from the fitted curve at half-maximal effect; % is scaled to controls: 0 for no effect and ±100 for the full control effect
Target sequence (O94925 whole entry, looked up, canonical isoform): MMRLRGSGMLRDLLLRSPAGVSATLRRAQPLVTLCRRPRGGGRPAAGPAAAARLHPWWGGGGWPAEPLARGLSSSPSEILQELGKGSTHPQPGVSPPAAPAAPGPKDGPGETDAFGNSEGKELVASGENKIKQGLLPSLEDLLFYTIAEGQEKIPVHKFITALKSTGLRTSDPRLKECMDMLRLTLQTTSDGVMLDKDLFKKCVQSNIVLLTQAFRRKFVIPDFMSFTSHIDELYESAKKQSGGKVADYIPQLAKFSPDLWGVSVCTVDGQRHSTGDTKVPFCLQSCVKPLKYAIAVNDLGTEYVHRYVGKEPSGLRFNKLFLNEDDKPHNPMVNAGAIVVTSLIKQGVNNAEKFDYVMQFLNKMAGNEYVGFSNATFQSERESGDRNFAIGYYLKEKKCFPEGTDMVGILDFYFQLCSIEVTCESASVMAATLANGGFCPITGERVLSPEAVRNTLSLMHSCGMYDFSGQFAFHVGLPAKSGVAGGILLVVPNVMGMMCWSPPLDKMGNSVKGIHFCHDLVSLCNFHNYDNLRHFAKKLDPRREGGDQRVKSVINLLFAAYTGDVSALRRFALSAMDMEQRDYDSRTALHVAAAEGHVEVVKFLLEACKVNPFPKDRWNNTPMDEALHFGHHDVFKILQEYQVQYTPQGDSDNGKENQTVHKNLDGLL
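Read-out is an Amplex red fluorescence increase coupled through glutamate oxidase and HRP, measured before and after 30 min room-temperature incubation. hKGA is in 45 mM KH2PO4 (pH 8.2) with 0.02% Tween-20; glutamine added as 1mM solution.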
p53 reactivator = qHTS assay for re-activators of p53 using a Luc reporter; H1299 p53-A138V BP100-luciferase reporter, luminescence, 24 h; Potency, µM (series often up to 92.2 µM), without a hit: top-dose activity change, positive = activation, hits mostly activators; 320,000 tested, 0.063% active; also: potency is read from the fitted curve at half-maximal effect; % of control where 0% means no effect; nearly all actives have a fitted effect of over 45% in size
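p53-null H1299 cells stably carrying temperature-sensitive p53-A138V and a BP100-luciferase reporter were pinned with compounds (4-point, 1:5 series) and held 24 hrs at 37 deg C. Luminescence was read 10 min after detection reagent.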
* marks the source's active call; other numbers are inactive results; ! = repeats disagree; [ ] = another dose, or the depositor's remark. In the library only some 1.4% were active in any assay of this set; here they are far more common. Unless noted, calls follow the shape of the dose curve; as a rule, active = well fitted curve in the direction sought with a large enough effect; inconclusive = small, poorly fitted or top-dose-only effect, or another doubt; inactive = no such curve, though single readings can be large; an effect the other way counts as inactive or inconclusive.

For CC(C)OC(=O)CSc1nc2cc3c(cc2cc1C#N)OCO3 the results were BRCA1 expr act 4.47µM*, TCR activator 4.8%[46.1 µM], N370S GC mod 3.1%, TSHR antag -7.1, GLS inh 3.2% and p53 reactivator inconclusive.
For Cc1ccnc(NC(=O)c2ccc(Cl)c(S(=O)(=O)N3CCCCC3)c2)c1 the results were BRCA1 expr act 50.8%, TCR activator -2.9%, TSHR antag 21.2, GLS inh 0.5% and p53 reactivator inconclusive.
`c1ccc(N2CCN(c3nc4cc5c(cc4s3)OCO5)CC2)cc1` gave BRCA1 expr act 3.98µM*!, TCR activator -7.9%, N370S GC mod 4.0%, TSHR antag -19.2, GLS inh -1.4% and p53 reactivator inconclusive.
`Nc1ccc2c(c1)C=C/C2=C\c1ccccc1` gave BRCA1 expr act 3.98µM*.
`CCOC(=O)c1c(NC(=O)c2ccccc2Cl)sc2c1CCc1ccccc1-2` gave BRCA1 expr act -69.1%, TCR activator -1.3%[46.1 µM], N370S GC mod 0.0%, TSHR antag -10.5, GLS inh 10µM* and p53 reactivator -2.2%.
For C=CCSc1nncn1/N=C/c1ccc(OC)cc1 the results were BRCA1 expr act 2.24µM*, TCR activator 0.4%, N370S GC mod 3.4%, TSHR antag -4.9, GLS inh -13.4% and p53 reactivator inconclusive.
Cc1ccc2c(nc3s/c(=C\c4ccc(-c5ccccc5C(=O)O)o4)c(=O)n32)c1C was read as BRCA1 expr act 13.9%, TCR activator -7.2%, N370S GC mod -6.8%, TSHR antag -0.6, GLS inh inconclusive and p53 reactivator 0.6%.
COc1ccc(CNC(=O)C2CCN(c3nccs3)CC2)cc1 was read as BRCA1 expr act -15.8%, TCR activator 2.9%, N370S GC mod -0.1%, TSHR antag -1.1, GLS inh -1.4% and p53 reactivator -4.7%.
`O=C(Nc1ccccn1)c1ccc2ccccc2n1` gave BRCA1 expr act 8.0%, TCR activator -6.2%, N370S GC mod -18.4%, TSHR antag 1.8, GLS inh -1.9% and p53 reactivator 44.7µM*.
O=C(O)Cc1cccc(-c2cc(CCCCCCc3ccc(O[C@H]4O[C@H](CO)[C@@H](O)[C@H](O)[C@@H]4O)c(-c4cccc(CC(=O)O)c4)c3)ccc2O[C@H]2O[C@H](CO)[C@@H](O)[C@H](O)[C@@H]2O)c1 was read as GLS inh 14.0%.
`CSc1nc2ccc3nc(NC(=O)c4cccs4)sc3c2s1` gave BRCA1 expr act 8.91µM*, TCR activator 0.5%, N370S GC mod -3.0%, TSHR antag -1.3, GLS inh 7.4% and p53 reactivator inconclusive.
CC1=C(c2ccc(NN=C(C#N)C#N)cc2)NNC(=O)C1 was read as GLS inh 22.0%.
Screening COc1ccc(C(C(=O)NC(C)(C)C)N(CCc2ccccc2)C(=O)CCC(=O)Nc2cc(C)on2)cc1 (stereo not drawn) returned BRCA1 expr act -5.7%, TCR activator -1.4%, N370S GC mod -19.8%, TSHR antag -105.7*, GLS inh 13.1% and p53 reactivator 6.3%.
Screening Cc1ccccc1NC(=O)c1ccc2[nH]c(C)c(C)c2c1 returned GLS inh 2.9%.
For CC1CCc2sc(C(=O)NC3CCCCC3)cc2C1 (stereo not drawn) the results were BRCA1 expr act 11.2µM*, TCR activator -10.2%, TSHR antag -24.5 and GLS inh 2.1%.
`CCCn1cnc2cc(NCc3ccccn3)ccc21` gave BRCA1 expr act 3.98µM*, TCR activator -1.3%, N370S GC mod 2.0%, TSHR antag 0.4, GLS inh 3.9% and p53 reactivator inconclusive.

High-throughput results (PubChem BioAssay)
